KLK7 zymogen act = proKLK7 zymogen activators, primary screen, biochemical, fluorescence intensity; activation, % at 7 µM; purified proKLK7, EDANS-DABCYL substrate fluorescence; 100% is mature enzyme control, 0% vehicle; Kallikrein-7 (Homo sapiens), P49862; hit rate 0.9% among 370,000; AID 652039, 2013;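 active = activation above the mean of all tested compounds plus 3 SD, computed per campaign excluding outliers beyond control limits, cut at about 13% in these data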
Target sequence (P49862 whole entry, looked up): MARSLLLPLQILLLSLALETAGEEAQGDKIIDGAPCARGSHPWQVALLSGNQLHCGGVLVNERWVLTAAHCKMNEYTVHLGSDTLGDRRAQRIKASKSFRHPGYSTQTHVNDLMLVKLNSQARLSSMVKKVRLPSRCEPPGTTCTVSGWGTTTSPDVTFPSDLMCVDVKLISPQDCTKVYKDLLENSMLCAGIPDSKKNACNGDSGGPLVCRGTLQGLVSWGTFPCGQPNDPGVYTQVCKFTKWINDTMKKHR
Pemphigus Ab inh = inhibitors of pemphigus antibody binding to DSG3, primary screen, biochemical, bead-based, flow cytometry, scFv-GFP; Desmoglein-3 (Homo sapiens), P32926; DSG3-coupled beads, scFv-anti-DSG3-GFP binding; active compounds read low; binding (percent of control), % at 10 µM; hit rate 0.48% among 310,000; AID 588358, 2011;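 active = binding more than 3 SD below its plate's average and above zero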;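 note: hits lower antibody fragment binding to DSG3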
ADAM17 inh = ADAM17 inhibitors, primary screen, biochemical, QFRET. AID 720648, 2013. recombinant ADAM17, EDANS/DABCYL FRET peptide cleavage. inhibition, % at 6.95 µM. hit rate 0.83% among 370,000;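 active = inhibition above the mean of compounds lying between control limits plus 3 SD, set per campaign, cut at about 8.5% in these data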
rCAG RNA binder = binders of r(CAG) RNA repeats, primary screen, biochemical, fluorescence | r(CAG) RNA repeat, TO-PRO-1 dye displacement fluorescence | inhibition, % at 3 µM | hit rate 1.3% among 370,000;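 active = inhibition above the plate cutoff, the mean of all test compounds on that plate plus 3 SD, cut at about 35% in these data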;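 note: higher means more dye released from RNA so lower well fluorescence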
ADAM10 inh = human ADAM10 inhibitors, primary screen, biochemical, QFRET, HTS | recombinant ADAM10, EDANS/DABCYL FRET peptide cleavage, 3 h | inhibition, % at 7 µM | hit rate 0.62% among 370,000 | AID 720582, 2013;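 active = inhibition above a per-campaign cutoff equal to the mean of compounds falling between control-based bounds plus 3 SD, cut at about 20% in these data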
MPTP block = mitochondrial permeability transition pore inhibitors, primary screen, biochemical, isolated mouse mitochondria, absorbance; Ca2+ swelling absorbance, 30 min; inhibition, % at 10 µM; hit rate 1.4% among 360,000;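 active = inhibition of 50% or more, scaled per plate between neutral and stimulator controls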
Numbers stand for hits. Sampled rows, rich in hits. Any-hit rate of the full collection: about 4.7%.

`COc1ccc(NS(=O)(=O)c2cccc(NC(=O)CCC(=O)c3cccs3)c2)cc1` gave KLK7 zymogen act inactive, Pemphigus Ab inh inactive, ADAM17 inh inactive, rCAG RNA binder inactive, ADAM10 inh inactive and MPTP block inactive.
Screening N#CC(=Nc1ccccc1)c1ccccc1 returned KLK7 zymogen act inactive, Pemphigus Ab inh inactive, ADAM17 inh inactive, rCAG RNA binder inactive, ADAM10 inh inactive and MPTP block inactive.
For COc1ccccc1NC(=O)CSc1nc(O)cc(=O)n1-c1ccccc1OC the results were KLK7 zymogen act inactive, Pemphigus Ab inh inactive, ADAM17 inh inactive, rCAG RNA binder 40, ADAM10 inh 21 and MPTP block inactive.
CCCCCCC12C(=Cc3cc4c(cc31)OCCO4)c1cc(OC)c(OC)cc1C(CC(=O)NCc1ccccc1)N2C(=O)OC (stereo not drawn) was read as KLK7 zymogen act inactive, ADAM17 inh inactive, rCAG RNA binder inactive and ADAM10 inh inactive.
For O=C(c1ccccc1)c1ccc(OCCn2cnc3ccccc3c2=O)cc1 the results were KLK7 zymogen act inactive, Pemphigus Ab inh inactive, ADAM17 inh inactive, rCAG RNA binder inactive, ADAM10 inh inactive and MPTP block inactive.
`COc1ccc(C2=NS(=O)(=O)N(C)C(C(=O)NC3CCCCC3)=C2)cc1` gave KLK7 zymogen act inactive, Pemphigus Ab inh -19, ADAM17 inh inactive, rCAG RNA binder inactive, ADAM10 inh inactive and MPTP block inactive.
Screening CC/C(C)=C1/NC(=O)NC1=O returned KLK7 zymogen act inactive, Pemphigus Ab inh inactive, ADAM17 inh inactive, rCAG RNA binder inactive, ADAM10 inh inactive and MPTP block inactive.
COc1ccc([C@H]2Oc3cc(O)cc(O)c3C(=O)C2[C@@H]2C(=O)c3c(O)cc(O)cc3O[C@@H]2c2ccc(OC)cc2)cc1 (stereo partly drawn) was read as KLK7 zymogen act inactive, ADAM17 inh inactive, rCAG RNA binder 58 and ADAM10 inh inactive.
`CCOC(=O)N1CCN(S(=O)(=O)c2ccc(C(=O)NNc3nc4c(C)cccc4s3)cc2)CC1` gave KLK7 zymogen act inactive, Pemphigus Ab inh inactive, ADAM17 inh inactive, rCAG RNA binder 76, ADAM10 inh inactive and MPTP block inactive.
For CCOC(=O)/C(=C\Nc1cccc(OCc2ccccc2)c1)NC(=O)c1ccccc1 the results were KLK7 zymogen act inactive, ADAM17 inh inactive, rCAG RNA binder inactive and ADAM10 inh inactive.
Screening CCOC(=O)c1ccc(NC(=S)N2CCN(S(C)(=O)=O)CC2)cc1 returned KLK7 zymogen act inactive, Pemphigus Ab inh 57.1, ADAM17 inh inactive, rCAG RNA binder inactive, ADAM10 inh inactive and MPTP block inactive.
`Cc1ccc(-c2nc3ccccc3s2)cc1NC(=O)c1cc(-n2cnnc2)ccc1Cl` gave KLK7 zymogen act inactive, Pemphigus Ab inh 76, ADAM17 inh inactive, rCAG RNA binder inactive, ADAM10 inh inactive and MPTP block inactive.
`O=C(Cn1ncc2c(=O)oc3ccccc3c21)NCC1COc2ccccc2O1` (stereo not drawn) gave KLK7 zymogen act inactive, Pemphigus Ab inh 88, ADAM17 inh inactive, rCAG RNA binder inactive, ADAM10 inh inactive and MPTP block inactive.
`O=C(Nc1ccc(-c2nc3ccccc3o2)cc1)c1ccc(N2C(=O)C3C4C=CC(C4)C3C2=O)cc1` (stereo not drawn) gave KLK7 zymogen act inactive, Pemphigus Ab inh 55.2, ADAM17 inh inactive, rCAG RNA binder inactive, ADAM10 inh inactive and MPTP block inactive.
For Cc1cccn2c(=O)nc(SCC(=O)N3CCN(c4ccccc4)CC3)nc12 the results were KLK7 zymogen act inactive, Pemphigus Ab inh inactive, ADAM17 inh inactive, rCAG RNA binder inactive, ADAM10 inh inactive and MPTP block inactive.
For Oc1ccccc1N1CCN(C(=S)Nc2ccc(SC(F)F)cc2)CC1 the results were KLK7 zymogen act inactive, Pemphigus Ab inh inactive, ADAM17 inh inactive, rCAG RNA binder inactive, ADAM10 inh inactive and MPTP block inactive.
Screening Cc1ccc(S(=O)(=O)/N=C2/C=C(Sc3ncn[nH]3)C(=O)c3ccccc32)cc1 returned Pemphigus Ab inh 94 and MPTP block inactive.
Screening COC(=O)[C@]12C[C@H](CC(=O)N3CCC(c4ccccc4)CC3)C(=O)N(Cc3ccccc3)C1=C[C@H](C1CCCC1)O[C@@H]2C returned KLK7 zymogen act inactive, ADAM17 inh inactive, rCAG RNA binder inactive and ADAM10 inh inactive.
For O=C(CN(Cc1ccccc1)C(=O)CCC(=O)Nc1nccs1)NCC1CCCO1 (stereo not drawn) the results were KLK7 zymogen act inactive, Pemphigus Ab inh 0.3, ADAM17 inh inactive, rCAG RNA binder inactive, ADAM10 inh inactive and MPTP block inactive.
`CC(C)(C)S(=O)(=O)N1C[C@H]2C(=C(CCO)C[C@H]3C(=O)N(c4ccccc4)C(=O)[C@H]32)[C@@H]1CCO` gave KLK7 zymogen act inactive, ADAM17 inh inactive, rCAG RNA binder inactive and ADAM10 inh inactive.
For COc1cccc(CC(=O)OCC(=O)N(C)CC(=O)Nc2ccccc2Cl)c1 the results were KLK7 zymogen act inactive, Pemphigus Ab inh inactive, ADAM17 inh inactive, rCAG RNA binder inactive, ADAM10 inh inactive and MPTP block inactive.
Screening CCOc1ccccc1CN(Cc1ccco1)S(=O)(=O)c1ccc(-n2cnnn2)c(OC)c1 returned KLK7 zymogen act inactive, Pemphigus Ab inh inactive, ADAM17 inh 12, rCAG RNA binder inactive, ADAM10 inh inactive and MPTP block inactive.
Screening CCCCc1c(-c2ccccc2OC)ncn1Cc1cccc(C)c1 returned KLK7 zymogen act inactive, ADAM17 inh inactive, rCAG RNA binder inactive and ADAM10 inh inactive.
C=CCC[C@H](Cc1ccc(F)cc1)C(=O)OC[C@H](Cc1c[nH]c2ccccc12)NC(=O)[C@@H](CC=C)CC(=O)NCCO was read as KLK7 zymogen act inactive, Pemphigus Ab inh inactive, ADAM17 inh inactive, rCAG RNA binder inactive, ADAM10 inh 26.0 and MPTP block inactive.

High-throughput results deposited in PubChem BioAssay by several laboratories.
